Shown are actives, neighbours in structure and some others; about 7.4% of the full set was active somewhere.
NPC1 prom act: activators of NPC1 promoter; Huh7 NPC1 promoter luciferase reporter, 24 h; Potency, µM (top dose mostly 9.22 µM), most hits filed as activators; 2.4% of 320,000 active; AID 485313; further: nearly all actives have a fitted effect of over 60% in size
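Luminescence read-out of NPC1 promoter-driven luciferase in stably transfected Huh7 cells; compounds delivered in DMSO and left 24 h at 37C, 5% CO2, qHTS titration format.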
FLuc counter: firefly luciferase modulation, counter-screen for miR-21 project; purified FLuc, Km substrates, luminescence inhibition; Potency, µM (titrated, usually from 57.5 µM), usual class: inhibitors; 6.9% of 360,000 active; further: nearly all actives have a fitted effect of over 55% in size
Target sequence (P08659 whole entry, looked up): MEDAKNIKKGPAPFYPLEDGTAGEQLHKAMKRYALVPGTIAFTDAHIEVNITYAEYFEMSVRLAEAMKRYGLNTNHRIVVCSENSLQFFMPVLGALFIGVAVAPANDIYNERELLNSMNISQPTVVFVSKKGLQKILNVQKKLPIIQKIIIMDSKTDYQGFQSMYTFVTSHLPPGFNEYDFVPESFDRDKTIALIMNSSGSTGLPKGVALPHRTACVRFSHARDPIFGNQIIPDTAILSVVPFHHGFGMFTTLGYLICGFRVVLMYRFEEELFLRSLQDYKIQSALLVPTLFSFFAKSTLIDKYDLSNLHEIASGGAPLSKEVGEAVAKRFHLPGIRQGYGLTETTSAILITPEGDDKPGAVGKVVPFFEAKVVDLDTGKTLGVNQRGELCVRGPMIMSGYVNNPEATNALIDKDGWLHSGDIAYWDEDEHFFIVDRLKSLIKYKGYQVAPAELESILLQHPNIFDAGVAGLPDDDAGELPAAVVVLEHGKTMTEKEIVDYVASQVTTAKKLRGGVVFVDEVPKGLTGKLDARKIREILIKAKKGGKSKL
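Purified P. pyralis luciferase (10nM final) with 10uM D-luciferin and 10uM ATP (Km levels) in 50mM Tris acetate pH 7.5, 10mM Mg acetate, 0.01% Tween-20, 0.05% BSA; qHTS 6-point titration, ~60 µM downward; luminescence read.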
SMN2 splice enh: enhancers of SMN2 splice variant expression. HEK293 SMN2-luciferase splicing reporter, luminescence, 30-36 h. Potency, µM (series often up to 46.1 µM), usual class: activators. 2.8% of 210,000 active. AID 1458; further: nearly all actives have a fitted effect of over 55% in size
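HEK293 cells carry an SMN2 […]–luciferase reporter in which exon 7 inclusion puts luciferase in frame. Cells were plated 10-12 h before compound addition, then incubated 30-36 h at 37C. ONE-Glo luminescence was read; sodium butyrate at 4.5 mM final served as control.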
ELG1 genotoxic: induces genotoxicity in HEK293T cells with luciferase-tagged ELG1. 1.3% of 330,000 active. Potency, µM (series often up to 46 µM), usual class: activators. HEK293T ELG1-luciferase reporter, luminescence, 16 h. AID 504466; further: nearly all actives have a fitted effect of over 60% in size
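Genotoxic stress is detected as increased luminescence from luciferase-tagged ELG1 in HEK293T cells, measured with ONE-Glo after a 16 hr treatment at 37 °C.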
Rab9 prom act: activators of Rab9 promoter; Huh7 Rab9 promoter-luciferase reporter, luminescence, 24 h; Potency, µM (titrated, usually from 9.22 µM), hits mostly activators; 2.8% of 320,000 active; further: nearly all actives have a fitted effect of over 60% in size
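Quantitative HTS format; Huh7 Rab9-luciferase reporter cells (1500/well) receive compound 2 h post-plating, incubate 24 h at 37 °C, then get luciferase reagent for 10 min before luminescence reading.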
Numbers stand for hits; – = inactive; ? = inconclusive; · = not tested or not shown; [ ] = remark or other dose. The call rests on the fitted dose curve; in most records, active means well fitted curve in the direction sought with a large enough effect; inconclusive means small, poorly fitted or top-dose-only effect, or another doubt; inactive means no such curve, though single readings can be large; an effect the other way counts as inactive or inconclusive.

SMILES | NPC1 prom act | FLuc counter | SMN2 splice enh | ELG1 genotoxic | Rab9 prom act
CCCc1cc(=O)[nH]c(SCC(=O)c2cc(C)n(CC3CCCO3)c2C)n1 (centres undefined) | · | · | · | – | ·
O=C(Nc1cccc(S(=O)(=O)N2CCCCC2)c1)c1cc2ccccc2o1 | – | 8.49µM | · | – | –
O=C(NNC(=O)c1cc(Cl)ccc1O)c1cccc(S(=O)(=O)N2CCOCC2)c1 | – | ? | · | – | –
COc1ccc(-c2nc(C#N)c(N3CCCCC3)o2)cc1 | – | ? | · | – | –[1.84 µM]
Cc1ccc(-c2noc(-c3ccccc3F)n2)cc1 | ? | 0.85µM | 13µM | 2.6µM | 2µM
COc1ccccc1C(=O)N/C(=C\c1ccc2c(c1)OCO2)C(=O)NCCc1nc2ccccc2[nH]1 | – | – | – | – | –
O=C1NN(c2cccc(Br)c2)C(=O)/C1=C\c1ccc(O)cc1 | – | 15.1µM | · | – | –[1.84 µM]
COc1ccc(-c2cn(CCCOCc3ccccc3)nn2)cc1 | – | – | · | – | –
Cc1ccc(-c2cc(C(=O)Nc3ccc(S(=O)(=O)Nc4nc(C)cc(C)n4)cc3)c3ccccc3n2)cc1 | – | 16.9µM | 14.1µM | – | –
CC(C)Oc1cccc(C(=O)Nc2ccc(Br)cc2F)c1 | 3.5µM | 0.95µM | 5µM | ? | 1.3µM
COc1ccc(OC)c(NC(=O)[C@@H]2CCCN2C(=O)c2cccs2)c1 | – | – | 5.62µM | – | –
Cc1ccc(NC(=S)NC(=O)C2CCC2)cc1C | 1.4µM | 9.5µM | · | ? | 4µM
Cc1ccc2nc(NCc3ccccc3)c(C#N)cc2c1 | – | – | · | – | –
CC(C)c1ccc(C(CC(=O)O)NC(=O)c2cccs2)cc1 (centres undefined) | – | – | – | – | –
N/C(=N\OC(=O)c1cccc2ccccc12)c1ccccn1 | ? | 1.2µM | · | 10µM | ?
N=C(N)CCNC(=O)[C@@H]1CCC(N)=N1 | · | · | –[9.22 µM] | · | ·
Cc1cc(=O)[nH]c(N/N=C/c2ccc(F)cc2)n1 | – | ? | · | – | –
Cc1nn(-c2ccc(N3CCCCC3)nn2)c(C)c1CCC(=O)Nc1ccc(F)cc1F | · | 15µM | · | · | ·
COc1cc2ccccc2cc1C(=O)NNC(=O)c1ccccc1O | – | ? | · | – | –
CCc1cc(C(=O)N2CCCC(C(=O)c3ccc(C(F)(F)F)cc3)C2)n(C)n1 (centres undefined) | – | – | · | – | –
Cn1cc(Br)c(C(=O)NNC(=O)c2ccc(Cl)cc2)n1 | – | 19µM | ? | ? | –
Cc1ccc(CNC(=O)c2sc3nc(-c4ccc(F)cc4)ccc3c2N)cc1 | · | – | – | · | ·
Cc1ccc(Nc2nc(N)nc(CN3CCCCCC3)n2)c(C)c1 | – | – | – | – | –
CCCCc1cc(=O)oc2cc(OCc3nn[nH]n3)ccc12 | – | ? | · | – | –
Cc1oc(-c2ccoc2)nc1CN(CC1CCC(=O)N1)C(C)C (centres undefined) | – | – | · | – | –
SMILES | NPC1 prom act | FLuc counter | SMN2 splice enh | ELG1 genotoxic | Rab9 prom act
CN1CCN(c2ccc(CNS(=O)(=O)c3ccc(Cl)cc3)cc2)CC1 | – | – | · | – | –
COc1ccc2cc3cc(C(=O)N(C)C4CCCCC4)oc3nc2c1 | 2.24µM | 7.57µM | · | ? | 2.24µM
O=S(=O)(O)c1ccc(N=NNc2ccc(Br)cc2)cc1 | – | 9.53µM | · | – | –
O=C(c1cc(-c2cccs2)nc2ccccc12)N1CCN(c2ccccc2)CC1 | – | 11µM | – | – | –
COc1ccc(/C=N/NC(=O)c2nc(-c3ccccc3)n(-c3ccccc3)n2)cc1 | – | 15µM | – | – | –
Cc1nc(-c2cccs2)sc1C(=O)O | – | – | · | – | –
CCOc1ccccc1OCCCC(=O)N(CC)CC(=O)Nc1c(F)cccc1F | – | – | · | – | –
O=C(NC1CC1)C1CCCN1S(=O)(=O)c1ccc2ccccc2c1 (centres undefined) | – | – | 11µM | – | –
CCn1c(SCC(=O)Nc2cccc(C)c2)nc2nc3c(cc2c1=O)COC(C)(C)C3 | – | – | · | – | –
CC(C)=CC(=O)Nc1ccc(OCc2ccccc2)cc1 | ? | 13µM | – | ? | ?
COc1ccc(-n2nc(C(=O)NCC(=O)N3CCN(Cc4ccccc4)CC3)c3ccccc3c2=O)cc1 | – | ? | · | – | –
Nc1nc(-c2ccccn2)nc(N)c1Cc1ccccc1F | ? | 15µM | – | – | ?
O=C(Nc1cccc(O)c1)c1cc(-c2cccs2)on1 | – | 0.849µM | · | 11.6µM | –
Cc1ccc(OCCC(=O)OCC(=O)c2c(N)n(C)c(=O)n(C)c2=O)cc1 | – | – | · | – | –
[O-]/[N+](=C/c1ccc(F)cc1)c1ccccc1 | – | ? | – | – | –
O=C(/C=C/c1nc2ccccc2s1)N1CCCCCC1 | 3.2µM | 15µM | · | ? | 2µM
CCc1ccc(NC(=O)CN2CCCN(S(=O)(=O)c3ccc(F)cc3)CC2)cc1 | – | – | · | – | –
CC(C)OCCCN1C(=O)c2[nH]nc(-c3ccccc3O)c2C1c1ccc(OCc2ccccc2)cc1 (centres undefined) | · | – | – | · | ·
O=C(CSc1ccc(F)cc1)Nc1ccc(C2SCCS2)cc1 | ? | 11µM | · | ? | ?
Cc1cc(Nc2ccccc2)n(C(=O)c2ccccc2)n1 | – | 12µM | – | ? | –
Cc1c(NC(=O)c2cccs2)cccc1-c1nc2ccccc2s1 | – | 4.3µM | – | – | –
CC(C)c1nnc(NC(=O)c2ccc3c(c2)OCO3)s1 | 0.45µM | 1.3µM | 1µM | ? | 0.28µM
Cn1c(O)c(N=NC(=O)c2ccco2)c2ccccc21 | 3.98µM | 4.78µM | 10µM | ? | 2.24µM
CCN=C1SC(CC(N)=O)C(=O)N1CC (centres undefined) | – | – | · | – | –
CCCN(CCC)C(=O)Cn1c(=O)n(-c2ccccc2)c(=O)c2c3c(sc21)CCCC3 | · | – | – | · | ·
SMILES | NPC1 prom act | FLuc counter | SMN2 splice enh | ELG1 genotoxic | Rab9 prom act
O=C(/C=C/c1ccccc1)N/C(=C/c1ccccc1)C(=O)Nc1cccc(C(=O)O)c1 | – | 23.9µM | – | – | –
Cc1ccc(-c2nc3cc(NS(=O)(=O)c4ccc(C)cc4)ccc3o2)cc1 | – | ? | – | – | –
Brc1ccc(/C=N/Nc2ncnc3c2cnn3Cc2ccccc2)cc1 | – | – | – | – | –
CC(C)N(C(=O)c1nn(C)c2c1CSc1ccccc1-2)C1CCCCC1 | – | – | · | – | –
c1ccc(N2CCN(c3ncnc4c3oc3ccccc34)CC2)cc1 | – | – | – | – | –
O=C(N/N=C/c1ccc(Cl)cc1)c1sccc1OCc1ccc(F)cc1 | – | ? | ? | ? | –
C/C(=N\Nc1cc(N2CCOCC2)ncn1)c1cccc([N+](=O)[O-])c1 | – | – | 11.2µM | – | –
C=CCOc1ccc(/C=C2\SC(N)=NC2=O)cc1OC | – | 11µM | · | ? | –
O=C(Nc1ccccc1C(=O)O)c1cc(S(=O)(=O)N2CCOCC2)cs1 | – | 19µM | – | – | –
Cc1ccc2nc(N/N=C/c3ccco3)cc(C)c2c1 | 2.8µM | 2.7µM | · | – | 2.5µM
Oc1ccc(-c2cn3ccccc3n2)cc1O | – | 12µM | · | 13µM | ?
COc1ccc(-n2nnnc2SCc2nc3ccccc3s2)cc1 | – | 11µM | – | 16µM | ?
CNC(=O)c1ccc(NC(=O)Cc2ccc(S(=O)(=O)N3CCOCC3)s2)cc1 | – | – | · | – | –
CCOC(=O)N/N=C/c1cn(CCCOc2ccc(C)cc2)c2ccccc12 | 1.8µM | – | – | – | ?

Screening results (PubChem BioAssay)
